Experimental data taken from PubChem BioAssay (NCI).
About 79,000 compounds went through this panel and 15% of them were active in at least one assay; those are over-represented in the sample as a whole. Activity calls are given as the source filed them. No stated cut-off is given here; in the data, active means growth inhibition above about 70%; inactive means the rest.

How the values were obtained:
[1] = NCI Yeast Anticancer Drug Screen. Data for the rad50 strain (AID 155);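 further: 0% = growth of vehicle-only cultures of the same strain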; conditions: S. cerevisiae rad50 strain growth inhibition, active compounds read high
Outline: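 Compounds were tested on a yeast strain with an engineered DNA damage repair alteration; the reported value is growth inhibition normalised to vehicle treatment.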

[2] = NCI Yeast Anticancer Drug Screen. Data for the mec2-1 strain (AID 157); conditions: S. cerevisiae mec2-1 strain, active compounds read high
Outline: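 mec2-1 yeast strain, carrying an alteration in DNA damage repair or cell cycle control, was exposed to compounds; growth inhibition was measured relative to vehicle-treated controls.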

[3] = NCI Yeast Anticancer Drug Screen. Data for the sgs1 mgt1 strain (AID 161);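 further: 0% = growth of cultures given vehicle only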; conditions: S. cerevisiae sgs1 mgt1 strain, active compounds read high
Outline: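 Compounds are added to genetically altered yeast, and growth is compared with cultures given vehicle alone to give percent inhibition.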

[4] = NCI Yeast Anticancer Drug Screen. Data for the cln2 rad14 strain (AID 165);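 further: 0% = growth equal to vehicle treated cultures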; conditions: S. cerevisiae cln2 rad14 strain, active compounds read high
Outline: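 Yeast carrying cln2 and rad14 alterations (cell cycle control and DNA damage repair) were exposed to compounds. Growth inhibition was measured against vehicle-treated controls.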

[5] = NCI Yeast Anticancer Drug Screen. Data for the bub3 strain (AID 167); conditions: S. cerevisiae bub3 mutant strain, active compounds read high
Outline: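 Growth of a checkpoint-deficient yeast mutant is measured after compound exposure. Values represent inhibition relative to vehicle.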

[6] = NCI Yeast Anticancer Drug Screen. Data for the mlh1 rad18 strain (AID 175); conditions: S. cerevisiae mlh1 rad18 strain growth inhibition, active compounds read high
Outline: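 Growth inhibition of the yeast strain was measured after compound exposure and expressed relative to vehicle-treated controls. The strain carries defined defects in DNA damage repair.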

[7] = at 5.0 µM (retest, dose inferred, filed as 0.5)
[8] = at 50.0 µM (retest, dose inferred, filed as 5.0)

Measured: growth inhibition

CCOC(=O)C(NNc1ccccc1)C(c1ccccc1)[P+](c1ccccc1)(c1ccccc1)c1ccccc1 (stereo not given)
inactive: [4]; [7] 59%
active: [1]; [7] 78% | [1]; [8] 99% | [1]; at 50.0 µM 99.5% | [2]; [7] 94% | [2]; [8] 99% | [2]; at 50.0 µM 99.7% | [3]; [7] 85% | [3]; [8] 99% | [3]; at 50.0 µM 99.7% | [4]; [8] 99% | [4]; at 50.0 µM 99.5% | [5]; [7] 91% | [5]; [8] 99% | [5]; at 50.0 µM 99.4% | [6]; [7] 95% | [6]; [8] 99% | [6]; at 50.0 µM 99.7%

CC1SC2(C(=O)Nc3ccc(Br)cc32)N(c2ccc(Cl)cc2)C1=O (stereo not given)
inactive: [1]; [7] 13% | [1]; at 50.0 µM 50.4% | [2]; [7] 2% | [3]; [7] -2% | [3]; at 50.0 µM 56.1% | [4]; [7] -3% | [5]; [7] 15% | [6]; [7] 10% | [6]; at 50.0 µM -8.55%
active: [1]; [8] 99% | [2]; [8] 99% | [2]; at 50.0 µM 99.5% | [3]; [8] 98% | [4]; [8] 95% | [4]; at 50.0 µM 90.8% | [5]; [8] 99% | [5]; at 50.0 µM 96.9% | [6]; [8] 99%

Cc1ccccc1C(=N)c1ccccc1Cc1cccc2ccccc12
inactive: [1]; [7] 9% | [2]; [7] -10% | [3]; [7] -1% | [4]; [7] -11% | [5]; [7] -9% | [6]; [7] 0%
active: [1]; [8] 93% | [1]; at 50.0 µM 92.5% | [2]; [8] 91% | [2]; at 50.0 µM 88.5% | [3]; [8] 92% | [3]; at 50.0 µM 93.2% | [4]; [8] 87% | [4]; at 50.0 µM 78.9% | [5]; [8] 93% | [5]; at 50.0 µM 88.4% | [6]; [8] 91% | [6]; at 50.0 µM 91.2%

C/C(=N\NC(=S)Nc1ccc(C)cc1)c1nc2ncccc2[nH]1
active: [1]; [8] 84% | [1]; at 50.0 µM 73.8% | [2]; [8] 88% | [3]; [8] 84% | [4]; [8] 91% | [5]; [8] 97% | [5]; at 50.0 µM 71.5% | [6]; [8] 91%
inactive: [1]; [7] -9% | [2]; [7] -6% | [2]; at 50.0 µM 66.2% | [3]; [7] 0% | [3]; at 50.0 µM 66.3% | [4]; [7] -36% | [4]; at 50.0 µM 64.5% | [5]; [7] -21% | [6]; [7] 4% | [6]; at 50.0 µM 50.9%

O=C1C2Nc3ccccc3SC2C(=O)N1c1ccccc1C(F)(F)F (stereo not given)
active: [1]; at 50.0 µM 73.8% | [6]; at 50.0 µM 73.2%
inactive: [1]; [7] 3% | [1]; [8] 35% | [2]; [7] 3% | [2]; [8] 11% | [2]; at 50.0 µM 12.5% | [3]; [7] 16% | [3]; [8] 24% | [3]; at 50.0 µM 47.4% | [4]; [7] 2% | [4]; [8] 11% | [4]; at 50.0 µM 46.5% | [5]; [7] -1% | [5]; [8] 29% | [5]; at 50.0 µM 13.7% | [6]; [7] 7% | [6]; [8] 44%

COc1cc(C(=O)[O][Sn]([c]2ccccc2)([c]2ccccc2)[c]2ccccc2)cc(OC)c1OC
active: [1]; [7] 100% | [1]; [8] 99% | [1]; at 50.0 µM 98.6% | [2]; [7] 100% | [2]; [8] 100% | [2]; at 50.0 µM 99.2% | [3]; [7] 99% | [3]; [8] 99% | [3]; at 50.0 µM 98.5% | [4]; [7] 99% | [4]; [8] 99% | [4]; at 50.0 µM 89.2% | [5]; [7] 99% | [5]; [8] 99% | [5]; at 50.0 µM 97% | [6]; [7] 99% | [6]; [8] 99% | [6]; at 50.0 µM 98.3%

COc1ccc(NS(=O)(=O)c2ccc(N=Cc3c4ccccc4nc4cc(Cl)ccc34)cc2)nn1
active: [1]; at 50.0 µM 94.2% | [2]; at 50.0 µM 91.8% | [3]; at 50.0 µM 95.6% | [6]; at 50.0 µM 95.8%
inactive: [1]; [7] 23% | [1]; [8] -9% | [2]; [7] 14% | [2]; [8] -5% | [3]; [7] 17% | [3]; [8] -8% | [4]; [7] 5% | [4]; [8] -6% | [4]; at 50.0 µM 36.9% | [5]; [7] 22% | [5]; [8] -4% | [5]; at 50.0 µM 52.2% | [6]; [7] 13% | [6]; [8] -4%

CN(C)CCCSc1c2ccccc2nc2cccc([N+](=O)[O-])c12
inactive: [1]; [7] 2% | [1]; [8] 10% | [1]; at 50.0 µM 3.65% | [2]; [7] 0% | [2]; [8] -1% | [2]; at 50.0 µM -9.4% | [3]; [7] -8% | [3]; [8] -3% | [3]; at 50.0 µM 7.5% | [4]; [7] 12% | [4]; [8] 18% | [4]; at 50.0 µM -47.8% | [5]; [7] 14% | [5]; [8] 8% | [5]; at 50.0 µM -43.5% | [6]; [7] 2% | [6]; [8] -5% | [6]; at 50.0 µM 20.6%

Cc1ccc(N=Nc2c(-c3ccccc3)nn(C(=S)S)c2-c2ccccc2)cc1
inactive: [1]; [7] 8% | [1]; [8] 48% | [1]; at 50.0 µM 49.7% | [2]; [7] 9% | [2]; [8] 37% | [2]; at 50.0 µM 38.5% | [3]; [7] 12% | [3]; at 50.0 µM 55.8% | [4]; [7] 5% | [4]; [8] 39% | [4]; at 50.0 µM 16.2% | [5]; [7] 36% | [6]; [7] 7% | [6]; [8] 34% | [6]; at 50.0 µM 61.8%
active: [3]; [8] 72% | [5]; [8] 84% | [5]; at 50.0 µM 85.2%

COc1ccc2c(c1)C1(C)CCCC(C)(C(=O)O)C1CC2 (stereo not given)
active: [1]; [8] 99% | [1]; at 50.0 µM 99.5% | [2]; [8] 99% | [2]; at 50.0 µM 99.5% | [3]; [8] 99% | [3]; at 50.0 µM 99.6% | [4]; [8] 99% | [4]; at 50.0 µM 96.8% | [5]; [8] 93% | [5]; at 50.0 µM 99% | [6]; [8] 98% | [6]; at 50.0 µM 99.5%
inactive: [1]; [7] -8% | [2]; [7] -7% | [3]; [7] 1% | [4]; [7] -103% | [5]; [7] -8% | [6]; [7] 2%
